From the supplement of paper PMC6555819

system: LXRa homodimer (NR concentration 270 nM); test: PBM binding z-score (relative to random genomic background probes); higher = stronger binding; sequences stand for … in GC…GCGATTGACAGCGTAGAATGAAGG
How it was run: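 Binding z-scores take random background probes as their reference. They come from custom Agilent 4×180K protein-binding microarrays incubated 1 h with ligand-free nuclear receptor dimers, with antibodies against each partner (one per run) detecting binding. Scanned fluorescence was regression-normalized.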

Row | Sequence | PBM binding z-score
1 | TCTCGGAGGACACGAAGGTCAGAGCCTTCCAGAG | -0.0178
2 | ACAGACAGGTGAGTGAAGGTAACGCAGCTGGACG | -0.468
3 | AGTCAAAGTTCAGGACGAGGTATCGTAAAGCACG | 1.22
4 | TCTAGTTGGTCACGGCGGTCACACACGACGGGTA | 0.832
5 | ACTGACGGGTCAACGAGGTTATAGCACGCGTATA | 0.67
6 | TCGAGTAGGTTAGGGGCAATCAGAATGGCGTCGA | -0.18
7 | AGAATGAGGTTAAGATCAGCGAAACAGAATACAT | -0.0518
8 | TCAGACAAGTGAAGGTAACTCAGGTACGCAGTCG | -0.177
9 | ACTATTAGTTGACTTAGGGCAACCGCTACGACGC | -0.0272
10 | ATGTGTAGGTTAAGGGTCATTCAGGTTGGTTCGC | 3.49
11 | CAAACTCGGTCACGAAAGGTCAAAGTCGAATGAC | 7.74
12 | ATATATAGGTTACATCCGGGTCATTCAGGCTATG | 2.32
13 | AGAATGAGGTTACCAAAGATCATGGAAACGCTTG | -0.149
14 | TTACCAAGCTGAAAGGTCGTTGATGCACGCCTTG | -0.316
15 | CTCGAAAGGTCGTGCTCAGCTGAGTATACCAAAC | -0.247
16 | ACCGAAAGGTCGACGAGGTGAGTATACACCGTTT | 0.178
17 | AGCATGAGGTTATTAAGATCAGGGAATTGCGGTC | 0.191
18 | AGAACGAGGGCAATGATTTGATAGCACGGGTGGC | -0.337
19 | TCATATAGGTAATACAGGTGACAGTCGGCATCTA | 0.299
20 | CCTAGCAGGCCAATCTGGGCCACTCAAGGCTTGA | -0.799

Row | Sequence | PBM binding z-score
21 | CCAAACAGGTGAGAAGGTAACTCAGCCTCGATTA | -0.189
22 | GTTAGTTGGTCAGTAAAAGGTCACACACCGGTCG | 5.17
23 | TCATATAGGTAAATGCTAGGGGAAAGTCCGATCT | 0.455
24 | CCTTACGGTTCACTCCAGGTTATAGCATCGGAGT | 2.54
25 | ACTAGCAGGCCAAGTTTGGGTCTCTCAAACAAAG | -0.773
26 | TCGACTAGGTTAGTCGGGGCATTCAGCCAACATA | -0.672
27 | ATCTCTAGGTAACGAAGTTCAGTGAATGCCGAAC | 0.427
28 | CATACAGGGTCAGCCAGGCCAGAGTAGGGACGGC | -0.255
29 | ATATGAAGGTTAGCTGGGGTCATTCAGACTAGGC | 3.34
30 | ATCTCTAGGTAAAGATAGTTCAGCGAATGCAAAT | 0.481
31 | TATACAGGGTCAAAGCCCAGAGTACGAATGTCGA | 2.47
32 | TCTGCTAAGTCAACGATGGTCAGCTAATCTGCTA | -0.993
33 | ATATGTAGGTTACATCCGGGTTATTCAGGCTATG | 0.529
34 | CCTATTACTTGACCATAAGGGCAACCGAAGCTCG | 0.834
35 | CCTATTAGTTGACCATAAGGGCGACCGAAGCTCG | 0.301
36 | TCTAGTTGGTCACTGAGGTCACACACGACGGGTA | 2.55
37 | TCTGCTAGGTCAACGATGGTCAGCTCATCTGCTA | 0.0556
38 | AGAATGAGGTTATACGCAGATCAGGGAAGAAAGT | -0.247
39 | TCTATTAGTTGTTTAGGGCAACCGAAACAGCGGA | 0.25
40 | CCCGACAGGTGAAAGGTAACTCAGTCTGGTACGC | -0.133
